The panel holds about 83,000 compounds, 20% with a hit somewhere; the sample as a whole holds those more often.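 Values shown are percent growth following 48 h exposure of cells in 96-well plates to a single concentration of compound; below 10 was considered active.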 Values without a mark were called inactive. The source made the active and inactive calls.

Assay in all cases: NCI-60 one-dose screen, 48 h (100 = growth as untreated, 0 = no growth, -100 = all killed)
The test system of test [1] is EKVX NSCLC. The conditions noted are these: 10 µM unless noted.
Test [2] has as its system SN12C renal. The conditions noted are these: 10 µM unless noted.
Test [3] concerns UO-31 renal. The conditions noted are these: 10 µM unless noted.
Test [4] concerns TK-10 renal. The conditions noted are these: 10 µM unless noted.
The subject of test [5] is ACHN renal. The conditions noted are these: 10 µM unless noted.
The test system of test [6] is CAKI-1 renal. The conditions noted are these: 10 µM unless noted.
The test system of test [7] is A498 renal. The conditions noted are these: 10 µM unless noted.
Test [8] relates to CCRF-CEM leukemia. The conditions noted are these: 10 µM unless noted.
Test [9] has as its system MOLT-4 leukemia. The conditions noted are these: 10 µM unless noted.
Test [10] relates to SR leukemia. The conditions noted are these: 10 µM unless noted.
In test [11] the test system is RPMI-8226 leukemia. The conditions noted are these: 10 µM unless noted.
For test [12], the system named is OVCAR-8 ovarian. The conditions noted are these: 10 µM unless noted.
The subject of test [13] is OVCAR-5 ovarian. The conditions noted are these: 10 µM unless noted.
Test [14] deals with OVCAR-4 ovarian. The conditions noted are these: 10 µM unless noted.
The test system of test [15] is SK-OV-3 ovarian. The conditions noted are these: 10 µM unless noted.
In test [16] the test system is IGROV1 ovarian. The conditions noted are these: 10 µM unless noted.
The subject of test [17] is OVCAR-3 ovarian. The conditions noted are these: 10 µM unless noted.
Test [18] deals with NCI/ADR-RES ovarian. The conditions noted are these: 10 µM unless noted.
Test [19] deals with HS 578T breast. The conditions noted are these: 10 µM.
Test [20] deals with SK-MEL-2 melanoma. The conditions noted are these: 10 µM unless noted.

`Cc1ccccc1N1C(c2ccccc2)=NNC12C=CC(=O)c1c(O)cccc12` (centres undefined): the growth in test [1] is 79.7%; in test [2], 62.2%; in test [3] it was 57.5%; in [4], 116%; in test [5] it was 81.7%; in [6], 96.9%. Further, the growth in test [7] is 76.4%; in test [8], 119%; in test [9], 101%; in test [10], 97%; in [11] it was 83.8%; in test [12] it was 60.1%. The growth in [13] was 83.8%; in [14], 61.3%; in [15], 74.4%; in test [16], 93.2%; in test [17] it was 60.5%; in test [18], 72.5%.
Turning to `O=c1cc(-c2ccc3c(c2)OCCO3)oc2cc(Cl)ccc12`, the growth in test [1] is 28.1%; in test [2] it was 26%; in test [3], -72.2% (active); in test [4], -78.2% (active); in test [5], -70.1% (active); in [6], 4.01% (active). Besides, the growth was 8.97% (active) in test [7]; 97% in test [8]; 101% in test [9]; 28.8% in test [11]; 13.5% in test [12]; 32.8% in [13]. Moreover, the growth in test [14] was -12.5% (active); in test [15], 2.04% (active); in test [16], -9.4% (active); in test [17], -40.2% (active); in test [19] it was 41.2%; in [18], 38.2%.
As for `CCOC(=O)c1sc2nc(-c3cc4ccccc4o3)cc(-c3ccc(Cl)cc3)c2c1N`, the growth in test [20] was 83.8%; in [2] it was 82.4%; in test [3] it was 87.2%; in test [4], 145%; in test [5] it was 80.9%; in test [7] it was 98.2%. The growth in [8] was 84%; in [9], 99.3%; in test [10] it was 71.6%; in test [11], 42.4%; in [12] it was 112%; in [14] it was 101%. Moreover, the growth is 104% in [15]; 81.2% in test [16]; 103% in test [17]; 91.9% in test [19]; 112% in test [18].
As to `COc1cc2c(cc1OC)C(=O)OC2`, the growth is 108% in test [1]; 99.8% in [2]; 101% in [3]; 123% in [4]; 103% in test [5]; 55.6% in [6]. In addition, the growth in test [7] was 109%; in test [8], 124%; in test [9] it was 104%; in test [10], 106%; in test [11], 367%; in test [12], 101%. The growth in test [13] is 100%; in test [14], 108%; in test [15], 124%; in test [17], 110%; in test [19], 109%; in test [18], 119%.
With `COc1ccc(C2C3=C(COC3=O)N(CCO)c3cc(OC)c(OC)cc32)cc1` (centres undefined), the growth in test [1] is 86.2%; in test [2], 102%; in [3], 90.8%; in test [4], 93.4%; in [5], 99.8%; in test [6] it was 108%. The growth is 103% in test [7]; 95.8% in test [8]; 88.2% in [9]; 93.1% in test [10]; 96.1% in test [11]; 108% in [12]. In addition, the growth in test [14] is 105%; in [15], 106%; in test [17], 109%; in [19] it was 106%; in test [18] it was 105%.
Turning to `COc1ccc(-c2nsc3c2NC(=O)CC3c2ccc3c(c2)OCO3)cc1` (centres undefined), the growth in test [20] is 26.4%; in test [2], 55.8%; in test [3], 33.6%; in test [4], 32.3%; in test [5] it was 50.3%; in test [6] it was 26.1%. Moreover, the growth is 3.82% (active) in [8]; 18.4% in test [9]; -21.6% (active) in [10]; 2.77% (active) in test [11]; 26.2% in [12]; 48.6% in test [13]. Besides, the growth is 66.8% in test [14]; 24.4% in test [15]; 19.7% in test [16]; -26.3% (active) in test [17]; 17.6% in [19]; 13.9% in [18].
For `C=C1NC(=O)C(C(C)CC)NC(=O)C2CSCC(NC(=O)CCC(=O)O)C(=O)NC(Cc3ccccc3)C(=O)NC(C)C(=O)NC(CC(C)CC)C(=O)NC(C(=O)NC(Cc3ccccc3)C(=O)N3CCCC3C(=O)N2)C(C)OC(=O)C(CO)NC(=O)C(C(O)COC)N(C)C(=O)C(C(C)C)NC(=O)C(CC(C)CC)NC1=O` (centres undefined), the growth is 30.4% [6 µM] in test [1]; 31.4% [6 µM] in test [2]; 57.4% [6 µM] in [3]; 60.2% [6 µM] in test [4]; 37.4% [6 µM] in test [5]; 33.1% [6 µM] in test [6]. Also, the growth in test [7] was -11.8% [6 µM] (active); in test [8], 18.6% [6 µM]; in test [9] it was 16.9% [6 µM]; in [10] it was 12.5% [6 µM]; in test [11], 25.3% [6 µM]; in test [12], 12.9% [6 µM]. Further, the growth was 44.9% [6 µM] in test [13]; 55.6% [6 µM] in test [14]; 39% [6 µM] in test [15]; 30.9% [6 µM] in test [16]; 12.4% [6 µM] in test [17]; 9.55% [6 µM] (active) in [18].
On to `CC1=NN(c2cccc(S(N)(=O)=O)c2)C(=O)C1`, for which the growth in test [1] was 91.2%; in [2], 90.9%; in test [3], 77.1%; in test [4], 97.8%; in [5], 99.6%; in test [6] it was 51%. In addition, the growth in test [7] is 88.6%; in test [8], 79.6%; in [9], 99.7%; in test [10] it was 107%; in [11], 271%; in test [12] it was 107%. In addition, the growth in test [13] is 89.9%; in [14] it was 99.4%; in test [15] it was 91.3%; in test [17] it was 96.3%; in [19], 86.6%; in test [18] it was 95.2%.
On to `COc1ccc(C2=CC(c3ccc(OC)cc3Br)N3C=CSC3=N2)cc1` (centres undefined), for which the growth was 109% in test [20]; 57.6% in test [2]; 37.7% in test [3]; 72% in test [4]; 71.4% in test [5]; 72.2% in [7]. Besides, the growth in test [8] is 26.9%; in [9], 36.7%; in test [10], -22.1% (active); in test [11], -9.05% (active); in test [12], 73.7%; in test [13] it was 84.6%. The growth in test [14] is 79.7%; in test [15], 98.2%; in [17], 37.5%; in test [19], 87.7%; in test [18], 86.5%.

These data come from PubChem BioAssay (NCI).
